Measured values as given in PubChem BioAssay.
Activity calls are given as the source filed them.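 Rule for the calls, unless noted: active = response below a set limit, under 55% cells CD8-positive and vesicle-bound, and CD8 cells' 90th-percentile brightness under 279; inactive = the rest.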

Test system: not listed separately
Experiment: reduced mouse 2C T cell binding to pMHC/ICAM-1 vesicles – MLPCN validation set, flow cytometry, LFA-1/ICAM-1 modulator project, pilot screen (AID 2523);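 for vesicle binding response: mean PE anti-B7-1 fluorescence of CD8+ cells relative to row control; 100% = QL9-loaded vesicles with DMSO vehicle in the same plate row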
Settings: 2C mouse CD8+ T cells, at 7 µM, stronger effect = lower value; double positive events: measured here: CD8+/vesicle+ event percentage

Row | Compound | vesicle binding response | double positive events [%]
1 | C[C@]12CC[C@@H]3c4ccc(OS(=O)(=O)O)cc4CC[C@H]3[C@@H]1CCC2=O | 292% (inactive) | 73.4
2 | O=C1C2C3C=CC(C4CC34)C2C(=O)N1/N=C/c1ccc(-c2ccc([N+](=O)[O-])cc2)o1 (stereo not given) | 153% (inactive) | 57.9
3 | Cc1oc2ccc(OC(=O)c3cccs3)cc2c1C(=O)OC(C)C | 205% (inactive) | 64.6
4 | COc1ccc(CCN(C)CC(=O)Nc2cc(C)nc3ccccc23)cc1OC | 193% (inactive) | 71.8
5 | C[C@]12C=CC(=O)C=C1CCC1C3CC[C@](O)(C(=O)CO)[C@@]3(C)CC3OC312 (stereo not given in full) | 298% (inactive) | 76.1
6 | c1ccc2c(c1)CCCC2C1=NCCN1 (stereo not given) | 263% (inactive) | 69.5
7 | C=CCc1cc(Cl)ccc1OCCOCCN(C)C | 144% (inactive) | 60
8 | COc1cc2c(cc1OC)C(Cc1ccc(O)cc1)N(C)CC2 (stereo not given) | 289% (inactive) | 56
9 | CCOc1ccc(C(=O)Nc2ccc(N3CCN(C(C)=O)CC3)cc2)cc1[N+](=O)[O-] | 210% (inactive) | 68.5
10 | OCCN(CCO)c1ccc2ccccc2c1 | 267% (inactive) | 66.7
11 | COc1ccc(CN(C)CCc2ccccn2)cc1OC | 91.8% (inactive) | 55.5
12 | CC(=O)OCC1OC(n2ccc(=O)[nH]c2=O)C(O)C1O (stereo not given) | 42.8% (inactive) | 60.2
13 | CC(=O)N1N=C(c2cccs2)CC1c1ccc(C)o1 (stereo not given) | 145% (inactive) | 55.8
14 | Cc1cc(C)c2c(CCl)cc(=O)oc2c1 | 174% (inactive) | 60.3
15 | NC12CC3CC(CC(C3)C1)C2 | 195% (inactive) | 60.2
16 | CC12CCC(C(=O)N3CCCCC3)([C@H](Br)C1=O)C2(C)C (stereo not given in full) | 272% (inactive) | 65.8
17 | CC(NCCC(c1ccccc1)c1ccccc1)c1ccccc1 (stereo not given) | 167% (inactive) | 64.4
18 | O=P(O)(O)CP(=O)(O)O | 178% (inactive) | 61.8
19 | CCCCC[C@H](O)/C=C/[C@@H]1[C@@H](C/C=C\CCCC(=O)OC)[C@@H](O)C[C@H]1O | 157% (inactive) | 59.2
20 | Cc1cc(C(C)(C)C)cc(C)c1CC1=NCCN1 | 214% (inactive) | 62.8

Row | Compound | vesicle binding response | double positive events [%]
21 | CC1CCCc2sc3ncn(N)c(=N)c3c21 (stereo not given) | 246% (inactive) | 62.2
22 | O=C1NC2(Nc3ccccc31)C(=O)Nc1ccc(Br)cc12 (stereo not given) | 220% (inactive) | 72
23 | Cc1cc(-c2ccccc2)nnc1NCCN1CCOCC1 | 223% (inactive) | 67.8
24 | Cc1ccccc1OCC(O)CN1CCN(C)CC1 (stereo not given) | 193% (inactive) | 62.9
25 | COc1cc(/C=C/C(=O)N2CCCC2)cc(OC)c1OC | 29.3% (inactive) | 61.5
26 | CNCCCN1c2ccccc2CCc2ccccc21 | 231% (inactive) | 71.5
27 | Nc1c2c(nc3ccccc13)CCCC2 | 258% (inactive) | 68.9
28 | COc1ccc(C2C3C(C)=NN=C3CC(C)(O)C2C(C)=O)cc1 (stereo not given) | 265% (inactive) | 60.7
29 | O=c1c2ccccc2nnn1Cc1cccc2ccccc12 | 217% (inactive) | 61
30 | CC1(C)CC(=O)C(C(=O)CCCCC(=O)C2C(=O)CC(C)(C)CC2=O)C(=O)C1 | 197% (inactive) | 76
31 | COC(=O)c1ccc(CC(=O)c2ccc(O)cc2O)o1 | 248% (inactive) | 72.3
32 | O=C(CCCCCCCC(=O)c1ccccc1)c1ccccc1 | 189% (inactive) | 62.1
33 | CC(=O)OC[C@H]1O[C@@H](n2ncc(=O)[nH]c2=O)[C@H](OC(C)=O)[C@@H]1OC(C)=O | 78.5% (active) | 53.4
34 | CC1CNCCN1S(=O)(=O)c1cccc2cnccc12 (stereo not given) | 918% (inactive) | 62.9
35 | COc1cc(C2C(C(=O)c3ccc(C)o3)=C(O)C(=O)N2Cc2cccnc2)ccc1O (stereo not given) | 171% (inactive) | 68.3
36 | Cc1ccccc1NC(=O)C1c2ccccc2Oc2ccccc21 | 217% (inactive) | 65.5
37 | COc1ccc(-c2coc3cc(O)cc(O)c3c2=O)cc1 | 199% (inactive) | 58.4
38 | Nc1cccc(C(=O)O)c1 | 214% (inactive) | 63.4
39 | CCN1CCN(C(=O)N[C@@H](C(=O)N[C@@H]2C(=O)N3[C@@H]2SC(C)(C)[C@@H]3C(=O)O)c2ccccc2)C(=O)C1=O | 138% (inactive) | 69.1
40 | COCCc1ccc(OCC(O)CNC(C)C)cc1 (stereo not given) | 212% (inactive) | 68.1

Target: Integrin beta-1 (Homo sapiens) + Integrin alpha-4 (Homo sapiens) (UniProt P13612+P05556)
Experiment: alpha4beta1 integrin LIBS antibody binding reduction – U937 cells, HUTS-21 mAb, flow cytometry, validation set, VLA-4 allosteric modulator project, pilot screen (AID 2674;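 active = inhibition above 50%, about 3 SD of the validation set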;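 note: antibody binding induced by the VLA-4 ligand LDV present at three times its Kd; 0% = LDV ligand with antibody and no compound and 100% = antibody without LDV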)
Settings: HUTS-21 LIBS mAb binding, at 6.7 µM, stronger effect = higher value, binding induced by LDV ligand

Integrin beta-1 (Homo sapiens) + Integrin alpha-4 (Homo sapiens), sequence (P05556 whole entry, looked up): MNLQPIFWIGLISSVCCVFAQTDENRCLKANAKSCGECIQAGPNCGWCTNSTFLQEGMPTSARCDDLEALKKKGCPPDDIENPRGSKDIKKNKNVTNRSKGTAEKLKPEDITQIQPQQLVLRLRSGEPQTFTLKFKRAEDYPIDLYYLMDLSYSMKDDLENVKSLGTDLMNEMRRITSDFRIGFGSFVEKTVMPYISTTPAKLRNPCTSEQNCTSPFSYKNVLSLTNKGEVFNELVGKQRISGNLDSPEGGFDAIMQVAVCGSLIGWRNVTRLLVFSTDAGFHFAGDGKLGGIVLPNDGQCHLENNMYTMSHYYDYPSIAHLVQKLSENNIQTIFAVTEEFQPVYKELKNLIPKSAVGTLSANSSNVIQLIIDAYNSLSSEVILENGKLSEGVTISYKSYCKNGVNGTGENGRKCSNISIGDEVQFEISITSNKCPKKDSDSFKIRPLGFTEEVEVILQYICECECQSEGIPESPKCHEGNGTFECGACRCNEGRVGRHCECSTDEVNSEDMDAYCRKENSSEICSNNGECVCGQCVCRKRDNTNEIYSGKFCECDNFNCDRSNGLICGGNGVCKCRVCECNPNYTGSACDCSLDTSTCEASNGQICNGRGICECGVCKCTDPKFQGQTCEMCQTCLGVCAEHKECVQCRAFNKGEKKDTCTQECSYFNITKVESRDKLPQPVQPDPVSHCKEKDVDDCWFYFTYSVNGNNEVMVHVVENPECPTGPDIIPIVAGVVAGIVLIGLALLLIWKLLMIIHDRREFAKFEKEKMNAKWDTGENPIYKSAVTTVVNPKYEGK
Integrin beta-1 (Homo sapiens) + Integrin alpha-4 (Homo sapiens), sequence (P13612 whole entry, looked up): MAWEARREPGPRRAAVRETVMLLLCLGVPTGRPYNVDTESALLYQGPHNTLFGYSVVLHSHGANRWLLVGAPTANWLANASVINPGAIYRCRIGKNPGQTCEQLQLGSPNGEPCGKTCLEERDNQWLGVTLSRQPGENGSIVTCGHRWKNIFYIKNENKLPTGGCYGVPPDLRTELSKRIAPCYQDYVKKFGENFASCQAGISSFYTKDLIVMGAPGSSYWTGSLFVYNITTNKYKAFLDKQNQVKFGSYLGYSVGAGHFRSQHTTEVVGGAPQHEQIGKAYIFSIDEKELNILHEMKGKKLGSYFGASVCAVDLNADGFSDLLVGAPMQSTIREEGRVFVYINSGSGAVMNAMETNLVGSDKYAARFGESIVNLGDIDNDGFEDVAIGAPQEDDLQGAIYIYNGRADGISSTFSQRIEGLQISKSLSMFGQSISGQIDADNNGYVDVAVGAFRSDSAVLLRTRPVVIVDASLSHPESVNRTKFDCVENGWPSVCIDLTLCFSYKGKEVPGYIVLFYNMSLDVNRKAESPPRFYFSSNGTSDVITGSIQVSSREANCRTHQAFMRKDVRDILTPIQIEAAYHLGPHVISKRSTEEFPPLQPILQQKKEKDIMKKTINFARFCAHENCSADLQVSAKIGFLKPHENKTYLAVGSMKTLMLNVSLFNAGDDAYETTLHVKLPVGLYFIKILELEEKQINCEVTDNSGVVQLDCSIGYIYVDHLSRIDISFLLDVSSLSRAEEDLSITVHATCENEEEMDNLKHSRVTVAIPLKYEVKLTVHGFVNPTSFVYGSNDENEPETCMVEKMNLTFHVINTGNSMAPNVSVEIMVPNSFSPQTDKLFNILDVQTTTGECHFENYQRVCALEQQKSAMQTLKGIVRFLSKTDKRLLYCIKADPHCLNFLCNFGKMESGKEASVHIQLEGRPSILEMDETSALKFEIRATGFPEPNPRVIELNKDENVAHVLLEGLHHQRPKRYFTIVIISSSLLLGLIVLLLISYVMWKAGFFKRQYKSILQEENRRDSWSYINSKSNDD

Row | Compound | inhibition
41 | C[C@]12CC[C@@H]3c4ccc(OS(=O)(=O)O)cc4CC[C@H]3[C@@H]1CCC2=O | 5.49% (inactive)
42 | O=C1C2C3C=CC(C4CC34)C2C(=O)N1/N=C/c1ccc(-c2ccc([N+](=O)[O-])cc2)o1 (stereo not given) | -0.43% (inactive)
43 | Cc1oc2ccc(OC(=O)c3cccs3)cc2c1C(=O)OC(C)C | -4.52% (inactive)
44 | COc1ccc(CCN(C)CC(=O)Nc2cc(C)nc3ccccc23)cc1OC | 10.5% (inactive)
45 | C[C@]12C=CC(=O)C=C1CCC1C3CC[C@](O)(C(=O)CO)[C@@]3(C)CC3OC312 (stereo not given in full) | 5.03% (inactive)
46 | c1ccc2c(c1)CCCC2C1=NCCN1 (stereo not given) | -15.6% (inactive)
47 | C=CCc1cc(Cl)ccc1OCCOCCN(C)C | -4.52% (inactive)
48 | COc1cc2c(cc1OC)C(Cc1ccc(O)cc1)N(C)CC2 (stereo not given) | 8.4% (inactive)
49 | CCOc1ccc(C(=O)Nc2ccc(N3CCN(C(C)=O)CC3)cc2)cc1[N+](=O)[O-] | 3.55% (inactive)
50 | OCCN(CCO)c1ccc2ccccc2c1 | 0.94% (inactive)
51 | COc1ccc(CN(C)CCc2ccccn2)cc1OC | -15.4% (inactive)
52 | CC(=O)OCC1OC(n2ccc(=O)[nH]c2=O)C(O)C1O (stereo not given) | -12.9% (inactive)
53 | CC(=O)N1N=C(c2cccs2)CC1c1ccc(C)o1 (stereo not given) | 11.3% (inactive)
54 | Cc1cc(C)c2c(CCl)cc(=O)oc2c1 | 33.8% (inactive)
55 | NC12CC3CC(CC(C3)C1)C2 | -27.5% (inactive)
56 | CC12CCC(C(=O)N3CCCCC3)([C@H](Br)C1=O)C2(C)C (stereo not given in full) | 8.4% (inactive)
57 | CC(NCCC(c1ccccc1)c1ccccc1)c1ccccc1 (stereo not given) | 6.46% (inactive)
58 | O=P(O)(O)CP(=O)(O)O | 22.7% (inactive)
59 | CCCCC[C@H](O)/C=C/[C@@H]1[C@@H](C/C=C\CCCC(=O)OC)[C@@H](O)C[C@H]1O | -30.4% (inactive)
60 | Cc1cc(C(C)(C)C)cc(C)c1CC1=NCCN1 | 18.1% (inactive)

Row | Compound | inhibition
61 | CC1CCCc2sc3ncn(N)c(=N)c3c21 (stereo not given) | -3.16% (inactive)
62 | O=C1NC2(Nc3ccccc31)C(=O)Nc1ccc(Br)cc12 (stereo not given) | -3.24% (inactive)
63 | Cc1cc(-c2ccccc2)nnc1NCCN1CCOCC1 | 0.64% (inactive)
64 | Cc1ccccc1OCC(O)CN1CCN(C)CC1 (stereo not given) | 4.52% (inactive)
65 | COc1cc(/C=C/C(=O)N2CCCC2)cc(OC)c1OC | 6.81% (inactive)
66 | CNCCCN1c2ccccc2CCc2ccccc21 | 16.2% (inactive)
67 | Nc1c2c(nc3ccccc13)CCCC2 | 1.61% (inactive)
68 | COc1ccc(C2C3C(C)=NN=C3CC(C)(O)C2C(C)=O)cc1 (stereo not given) | 13.2% (inactive)
69 | O=c1c2ccccc2nnn1Cc1cccc2ccccc12 | -13.9% (inactive)
70 | CC1(C)CC(=O)C(C(=O)CCCCC(=O)C2C(=O)CC(C)(C)CC2=O)C(=O)C1 | -6.15% (inactive)
71 | COC(=O)c1ccc(CC(=O)c2ccc(O)cc2O)o1 | -32.3% (inactive)
72 | O=C(CCCCCCCC(=O)c1ccccc1)c1ccccc1 | -5.89% (inactive)
73 | CC(=O)OC[C@H]1O[C@@H](n2ncc(=O)[nH]c2=O)[C@H](OC(C)=O)[C@@H]1OC(C)=O | 5.49% (inactive)
74 | CC1CNCCN1S(=O)(=O)c1cccc2cnccc12 (stereo not given) | 17.2% (inactive)
75 | COc1cc(C2C(C(=O)c3ccc(C)o3)=C(O)C(=O)N2Cc2cccnc2)ccc1O (stereo not given) | 2.58% (inactive)
76 | Cc1ccccc1NC(=O)C1c2ccccc2Oc2ccccc21 | 4.52% (inactive)
77 | COc1ccc(-c2coc3cc(O)cc(O)c3c2=O)cc1 | 5.49% (inactive)
78 | Nc1cccc(C(=O)O)c1 | 10.3% (inactive)
79 | CCN1CCN(C(=O)N[C@@H](C(=O)N[C@@H]2C(=O)N3[C@@H]2SC(C)(C)[C@@H]3C(=O)O)c2ccccc2)C(=O)C1=O | -5.18% (inactive)
80 | COCCc1ccc(OCC(O)CNC(C)C)cc1 (stereo not given) | 7.85% (inactive)
